# Assay results reported in PubChem BioAssay (Tox21).
# A number with no mark means an inactive call. Records with an inconclusive call do not appear. Where a call stands in place of a potency, no number is given. Activity calls are given as the source filed them. Unless noted, the call rests on the fitted dose curve; in most records, active means well fitted curve in the direction sought with a large enough effect in the repeat runs; inconclusive means weak or mixed curves; inactive means no such curve, though single readings can be large; an effect the other way counts as inactive or inconclusive.
# Key:
# [1] = target: Androgen receptor (Homo sapiens) (UniProt P10275); assay: qHTS assay to identify small molecule antagonists of the androgen receptor (AR) signaling pathway using the MDA cell line in the presence of 0.5 nM R1881 (AID 1259243); details: MDA-kb2 MMTV-luciferase, R1881 0.5 nM, 16 h; series mostly up to 92.4 µM; further: nearly all actives have a fitted effect of over 50% in size; further: potency means the concentration at half of the fitted maximal effect
# Summary of the method: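 Antagonist mode quantitative HTS in MDA-kb2 MMTV-luciferase cells, agonist R1881 at 0.5 nM final, 16 hr exposure at 37C and 0% CO2, luminescent detection.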
# [2] = qHTS assay to identify small molecule phospholipidosis (PLD) inducers (AID 1259344; active means well fitted curve in the direction sought with a large enough effect; an effect the other way counts as inactive or inconclusive); details: HepG2 phospholipidosis, LipidTOX Red imaging, 24 h; series mostly up to 38.3 µM
# Summary of the method: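 After 4 h attachment on collagen I, HepG2 cells were dosed with compound alongside LipidTOX Red, kept 24 h at 37 C, fixed, and imaged for lamellar phospholipid pits.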
# [3] = qHTS assay to identify small molecule HDAC inhibitors (AID 1259364); details: HCT-116 HDAC-Glo I/II luminescence, 2 h; series mostly up to 92.4 µM; further: potency means the concentration at half of the fitted maximal effect;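 further: wild-type HCT-116 cells with endogenous class I/II HDAC activity; nearly all actives have a fitted effect of over 45% in size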; on activity change, negative = inhibition: top concentration of the series differs between compounds
# Summary of the method: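 Quantitative high-throughput format: overnight-seeded HCT-116 cells got compounds for 2 hr at 37C; HDAC-Glo I/II reagent added, 30 min RT, luminescence measured.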
# [4] = qHTS assay to identify small molecule HDAC inhibitors - cell viability counter screen (AID 1259365); details: HCT-116 viability, CellTiter-Glo ATP luminescence, 2 h; series mostly up to 92.4 µM; further: nearly all actives have a fitted effect of over 50% in size
# Summary of the method: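 Luminescence from CellTiter-Glo, developed 30min at room temperature, reports viability of wild-type HCT-116 cells treated 2hr with compounds at 37 C and 5% CO2 after overnight plating.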
# [5] = qHTS assay to identify small molecule agonists of the sonic hedgehog signaling (Shh) pathway - cell viability counter screen (AID 1259366); details: NIH/3T3 Gli1-Luc viability, CellTiter-Fluor, 24 h; series mostly up to 92.4 µM; further: nearly all actives have a fitted effect of over 50% in size; further: potency means the concentration at half of the fitted maximal effect
# Summary of the method: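 Cytotoxicity counter screen run in the same wells as the Shh reporter assay. NIH/3T3 cells carrying a Gli1 response element–driven luciferase were treated with DMSO-dissolved compounds for 24hr, and live-cell protease activity was measured with CellTiter-Fluor.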
# [6] = qHTS assay to identify small molecule antagonists of the sonic hedgehog signaling (Shh) pathway - cell viability counter screen (AID 1259367); details: NIH/3T3 Gli1-Luc viability, CellTiter-Fluor, 24 h; series mostly up to 92.4 µM; further: nearly all actives have a fitted effect of over 55% in size; further: potency means the concentration at half of the fitted maximal effect
# Summary of the method: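 Conditioned medium drove Shh signaling in 3T3 Gli1-Luc cells exposed to compounds at 37C and 5% CO2. Viability was determined from CellTiter-Fluor fluorescence, with reagent incubated 1 hr after 23 hr of treatment.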
# [7] = qHTS assay to identify small molecule agonists of the sonic hedgehog signaling (Shh) pathway (AID 1259368; calls by dose curve;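 further: NIH/3T3-derived 3T3Gli1-Luc cells carrying a stable Gli1-driven firefly luciferase reporter; nearly all actives have a fitted effect of over 15% in size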); details: NIH/3T3 Gli1-Luc reporter, luciferase, 24 h; series mostly up to 92.4 µM
# Summary of the method: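 Quantitative high-throughput format using a Gli1-driven firefly luciferase reporter line derived from NIH/3T3 cells. After a 24 hr compound treatment at 37 C and 5% CO2, luminescence reported Gli1 response element activity.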
# [8] = qHTS assay to identify small molecule antagonists of the sonic hedgehog signaling (Shh) pathway (AID 1259369; calls by dose curve; further: nearly all actives have a fitted effect of over 45% in size; further: potency means the concentration at half of the fitted maximal effect); details: NIH/3T3 Gli1-Luc reporter, Shh antagonist, luminescence 24 h; series mostly up to 92.4 µM
# Summary of the method: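 Stable Gli1-Luc reporter NIH/3T3 clone; quantitative HTS in stimulated mode with conditioned medium. Luminescence measured after 24hr compound treatment at 37 C.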
# [9] = target: Estrogen receptor beta (Homo sapiens) (UniProt Q92731); assay: qHTS assay to identify small molecule agonists of the estrogen receptor beta (ER-beta) signaling pathway (AID 1259377; active means well fitted activation curve with a large enough effect in the signal ratio in the repeat runs, not every such curve was filed as active; the % refers to the signal ratio); details: ER-beta-UAS-bla HEK293T, beta-lactamase FRET ratio, 16 h; series mostly up to 92.4 µM
# Summary of the method: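 HEK293T ER-beta-UAS-bla; 2% charcoal-stripped FBS; cells pre-incubated 6 hr, compound 16 hr, 37C/5% CO2; LiveBLAzer B/G FRET substrate 2 h RT; fluorescence intensity read.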
# [10] = target: Estrogen receptor (Homo sapiens) (UniProt P03372); assay: qHTS assay to identify small molecule antagonists of the estrogen receptor alpha (ER-alpha) signaling pathway using the BG1 cell line in the presence of 0.1 nM 17-beta-estradiol (AID 1259244); details: VM7Luc4E2 (BG1) ERE-luciferase, antagonist mode, 0.1 nM E2, 22 h; series mostly up to 92.4 µM; further: nearly all actives have a fitted effect of over 50% in size; further: potency means the concentration at half of the fitted maximal effect
# Summary of the method: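 Reporter is a stably transfected luciferase under four estrogen responsive elements in VM7Luc4E2 cells expressing native full-length ER-alpha; inhibition of 0.1 nM (final) 17beta-estradiol-driven signal over 22 h is read by luminescence.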
# Androgen receptor (Homo sapiens), sequence (P10275 whole entry, looked up): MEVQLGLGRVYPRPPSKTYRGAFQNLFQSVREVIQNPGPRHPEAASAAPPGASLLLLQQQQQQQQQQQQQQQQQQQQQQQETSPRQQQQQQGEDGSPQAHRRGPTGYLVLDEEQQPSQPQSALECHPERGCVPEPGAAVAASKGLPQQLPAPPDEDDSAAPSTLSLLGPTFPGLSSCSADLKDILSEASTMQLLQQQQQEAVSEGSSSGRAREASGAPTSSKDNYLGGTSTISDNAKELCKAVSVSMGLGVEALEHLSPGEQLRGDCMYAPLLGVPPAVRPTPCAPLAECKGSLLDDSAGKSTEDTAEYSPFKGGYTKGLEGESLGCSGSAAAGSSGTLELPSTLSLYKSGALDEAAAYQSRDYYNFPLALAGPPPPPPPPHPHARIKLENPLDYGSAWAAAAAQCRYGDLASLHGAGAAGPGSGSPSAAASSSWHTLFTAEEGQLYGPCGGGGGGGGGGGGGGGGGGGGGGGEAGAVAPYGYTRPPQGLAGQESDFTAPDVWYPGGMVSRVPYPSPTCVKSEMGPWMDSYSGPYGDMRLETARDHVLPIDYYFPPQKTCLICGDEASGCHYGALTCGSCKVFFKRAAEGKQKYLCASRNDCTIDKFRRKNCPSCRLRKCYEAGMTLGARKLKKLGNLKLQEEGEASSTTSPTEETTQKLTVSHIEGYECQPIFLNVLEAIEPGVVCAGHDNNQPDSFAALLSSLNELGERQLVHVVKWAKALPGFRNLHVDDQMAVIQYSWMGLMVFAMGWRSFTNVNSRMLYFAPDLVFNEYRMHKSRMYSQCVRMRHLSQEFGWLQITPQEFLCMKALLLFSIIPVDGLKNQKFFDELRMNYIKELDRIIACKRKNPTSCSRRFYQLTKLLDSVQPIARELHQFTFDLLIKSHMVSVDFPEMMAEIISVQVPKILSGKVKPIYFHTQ
# Estrogen receptor (Homo sapiens), sequence (P03372 whole entry, looked up): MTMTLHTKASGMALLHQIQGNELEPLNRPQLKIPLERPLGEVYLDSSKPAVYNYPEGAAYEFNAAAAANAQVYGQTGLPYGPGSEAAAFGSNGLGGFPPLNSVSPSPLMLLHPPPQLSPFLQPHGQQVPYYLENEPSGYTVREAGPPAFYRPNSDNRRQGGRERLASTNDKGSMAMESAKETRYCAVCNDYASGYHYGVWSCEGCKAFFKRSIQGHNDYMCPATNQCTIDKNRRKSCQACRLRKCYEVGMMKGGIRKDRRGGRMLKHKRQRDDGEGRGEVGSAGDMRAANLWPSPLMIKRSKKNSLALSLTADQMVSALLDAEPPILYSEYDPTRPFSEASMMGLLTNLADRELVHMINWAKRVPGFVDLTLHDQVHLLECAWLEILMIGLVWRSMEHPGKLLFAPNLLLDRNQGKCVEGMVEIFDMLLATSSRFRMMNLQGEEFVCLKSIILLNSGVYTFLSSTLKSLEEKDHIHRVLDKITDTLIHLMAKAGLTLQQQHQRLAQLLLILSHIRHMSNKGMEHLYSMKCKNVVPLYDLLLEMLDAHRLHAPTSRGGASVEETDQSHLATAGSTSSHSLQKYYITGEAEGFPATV
# Estrogen receptor beta (Homo sapiens), sequence (Q92731 whole entry, looked up): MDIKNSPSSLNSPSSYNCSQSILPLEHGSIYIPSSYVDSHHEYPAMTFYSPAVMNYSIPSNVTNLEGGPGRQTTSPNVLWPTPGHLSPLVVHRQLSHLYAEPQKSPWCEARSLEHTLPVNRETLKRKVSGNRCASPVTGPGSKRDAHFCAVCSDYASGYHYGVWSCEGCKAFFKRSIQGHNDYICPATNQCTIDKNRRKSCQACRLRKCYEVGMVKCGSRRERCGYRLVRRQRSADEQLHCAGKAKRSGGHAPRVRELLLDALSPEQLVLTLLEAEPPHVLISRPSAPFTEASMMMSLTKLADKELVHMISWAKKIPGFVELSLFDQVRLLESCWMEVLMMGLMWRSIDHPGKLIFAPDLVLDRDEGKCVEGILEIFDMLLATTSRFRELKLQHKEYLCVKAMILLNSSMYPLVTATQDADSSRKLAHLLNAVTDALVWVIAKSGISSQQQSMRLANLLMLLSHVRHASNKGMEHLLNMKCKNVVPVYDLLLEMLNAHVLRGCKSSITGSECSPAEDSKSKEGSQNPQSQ
smiles,measurement,setting,value
O=C1OC(OC(=O)c2cccnc2Nc2cccc(C(F)(F)F)c2)c2ccccc21 (stereo unspecified),Potency,[1],inactive
same,Potency,[2],inactive
same,Potency,[3],inactive
same,Potency,[4],inactive
same,Potency,[5],inactive
same,Potency,[6],inactive
same,Potency,[7],inactive
N[C@@H](CSSC[C@H](N)C(=O)O)C(=O)O,"activity, negative = inhibition",[1],4.74% [at 0.349 µM]
same,Potency,[2],inactive
same,"activity change, negative = inhibition",[3],-1.21% [at 0.349 µM]
same,"activity change, negative = cytotoxicity",[4],2.74% [at 0.349 µM]
same,"viability change, negative = cytotoxic",[5],13.4% [at 0.349 µM]
same,activity change,[7],"-0.169% [at 0.349 µM, active compounds read high]"
same,Potency,[8],0.335 µM (active)
same,activation,[9],5.41% [at 0.348 µM]
O=C1C=CC(=O)N1c1ccccc1,Potency,[1],30.6 µM (active)
same,Potency,[10],61.1 µM (active)
same,Potency,[3],27.3 µM (active)
same,Potency,[5],9.69 µM (active)
same,Potency,[6],12.2 µM (active)
same,Potency,[7],inactive
same,Potency,[8],6.11 µM (active)
same,Potency,[9],inactive
CCOC(=O)CC(C)O (stereo unspecified),Potency,[1],inactive
same,Potency,[3],inactive
same,Potency,[4],inactive
same,Potency,[5],inactive
same,Potency,[6],inactive
same,Potency,[7],inactive
same,Potency,[8],inactive
same,Potency,[9],inactive
CC(=O)Oc1ccc(C2(c3ccc(OC(C)=O)cc3)C(=O)Nc3ccccc32)cc1,Potency,[10],0.168 µM (active)
same,Potency,[2],inactive
same,Potency,[3],inactive
same,Potency,[4],inactive
same,Potency,[7],inactive
same,Potency,[9],inactive
CO[C@H]1C=CO[C@@]2(C)Oc3c(C)c(O)c4c(O)c(cc(O)c4c3C2=O)NC(=O)/C(C)=C\C=C/[C@H](C)[C@H](O)[C@@H](C)[C@@H](O)[C@@H](C)[C@H](OC(C)=O)[C@@H]1C,Potency,[10],54.9 µM (active)
same,Potency,[2],inactive
same,Potency,[3],inactive
same,Potency,[4],inactive
same,Potency,[5],13.8 µM (active)
same,Potency,[6],15.5 µM (active)
same,Potency,[7],inactive
same,Potency,[8],13.8 µM (active)
same,Potency,[9],inactive
CCCCCCCCCCCCCCNCCO,Potency,[10],inactive
same,Potency,[2],inactive
same,Potency,[3],inactive
same,Potency,[4],inactive
same,Potency,[5],inactive
same,Potency,[6],inactive
same,Potency,[7],inactive
same,Potency,[8],inactive
CC(C)N=C(N)/N=C(\N)Nc1ccc(Cl)cc1,Potency,[10],inactive
same,Potency,[2],inactive
same,Potency,[3],inactive
same,Potency,[4],inactive
same,Potency,[6],inactive
same,Potency,[7],inactive
same,Potency,[9],inactive
CCCCOc1ccc(C(=O)CCN2CCCCC2)cc1,Potency,[10],inactive
same,Potency,[2],inactive
same,Potency,[3],inactive
same,Potency,[4],inactive
same,Potency,[6],inactive
same,Potency,[7],inactive
same,Potency,[8],inactive
same,Potency,[9],inactive
CC(C)(c1cc(Br)c(OCCO)c(Br)c1)c1cc(Br)c(OCCO)c(Br)c1,Potency,[1],23.8 µM (active)
same,Potency,[3],inactive
same,Potency,[4],inactive
same,Potency,[6],inactive
same,Potency,[7],inactive
same,Potency,[8],1.89 µM (active)
same,Potency,[9],inactive
CN(Cc1cc(Br)cc(Br)c1N)C1CCCCC1,Potency,[10],inactive
same,Potency,[2],inactive
same,Potency,[3],inactive
same,Potency,[4],inactive
same,Potency,[5],inactive
same,Potency,[6],inactive
same,Potency,[7],inactive
same,Potency,[8],inactive
same,Potency,[9],inactive
CCCCNc1c(C(=O)OCC)c(C)nc2c1cnn2CC,Potency,[10],inactive
same,Potency,[2],inactive
same,Potency,[3],inactive
same,Potency,[4],inactive
same,Potency,[5],inactive
same,Potency,[6],inactive
same,Potency,[7],inactive
same,Potency,[8],0.0422 µM (active)
same,Potency,[9],inactive
CCOC(=O)[C@@](C)(N)Cc1ccc(O)c(O)c1,Potency,[10],inactive
same,Potency,[2],inactive
same,Potency,[3],inactive
same,Potency,[4],inactive
same,Potency,[5],inactive
CCN(CC)CCSC(=O)C(c1ccccc1)c1ccccc1,Potency,[10],inactive
same,Potency,[2],inactive
same,Potency,[3],inactive
same,Potency,[4],inactive
same,Potency,[5],inactive
same,Potency,[7],inactive
same,Potency,[8],23.7 µM (active)
same,Potency,[9],inactive
CC(=O)Oc1ccc(C2(c3ccc(OC(C)=O)cc3)Oc3ccccc3NC2=O)cc1,Potency,[10],inactive
same,Potency,[2],inactive
same,Potency,[3],inactive
same,Potency,[4],inactive
same,Potency,[5],inactive
same,Potency,[7],inactive
same,Potency,[8],8.41 µM (active)
same,Potency,[9],inactive
CC(NCCC(c1ccccc1)c1ccccc1)c1ccccc1 (stereo unspecified),Potency,[1],21.1 µM (active)
same,Potency,[3],inactive
same,Potency,[4],inactive
same,Potency,[7],inactive
same,Potency,[8],26.6 µM (active)
CCCC(CC)CCCCCCCN (stereo unspecified),Potency,[10],inactive
same,Potency,[3],inactive
same,Potency,[4],inactive
same,Potency,[5],inactive
same,Potency,[6],inactive
same,Potency,[7],inactive
